In PubChem BioAssay (NCATS):
Results filed as inconclusive are left out. The source made the active and inactive calls. The call rests on the fitted dose curve; in most records, active means well fitted curve in the direction sought with a large enough effect; inconclusive means small, poorly fitted or top-dose-only effect, or another doubt; inactive means no such curve, though single readings can be large; an effect the other way counts as inactive or inconclusive.

Assays:
[1] = qHTS Assay for Identifying Gametocytocidal Compounds (AID 743244);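 further: on the % scale 0 is the no-effect control and ±100 the full control effect; actives lower the fluorescent signal which means gametocytes are killed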; conditions: P. falciparum 3D7 stage III-V gametocytes, alamarBlue, 72 h; max response: stronger effect = lower value
How it was run: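 In this qHTS viability screen, late-stage 3D7 gametocytes are incubated with compound for 72 h, then with alamarBlue for 24 h; reduced resorufin fluorescence marks killing.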

[2] = qHTS assay for measurement of the activity of small molecule inhibitors on Zika virus induced Caspase-3 activity in human iPSC derived neural progenitor cells (hNPCs) (AID 1224857); further: % of control where 0% means no effect; nearly all actives have a fitted effect of over 65% in size
How it was run: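 In medium with heparin 2 ug/ml and cyclopamine 2 uM, hNPCs (350 cells/well) received compound for one hour and then Zika virus at 2 FFU/cell; caspase activity was measured by Caspase-Glo 3/7 luminescence 6 h post-infection.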

[3] = qHTS assay for measurement of the activity of small molecule inhibitors on Zika virus induced Caspase-3 activity in human astrocytoma cells (AID 1224859);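 further: plate controls were ZIKV-infected untreated cells for no effect and uninfected cells for full effect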
How it was run: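 A cell-based luminescent caspase-3/7 assay used SNB-19 cells infected with ZIKV (2 FFU/cell) for 6 h following 1 h compound pretreatment.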

[4] = qHTS assay to identify small molecule inhibitors of chordoma cells - UCH-1 (AID 1259355); further: on the % scale 0 is the no-effect control and ±100 the full control effect; nearly all actives have a fitted effect of over 55% in size
How it was run: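 Luminescent ATP read-out (CellTiter-Glo, 30min at room temperature) measured viability of UCH-1 cells exposed for 48hr to test drugs at 15 concentrations, co-dosed with a five-agent combination of auranofin, camptothecin, doxorubicin, rubitecan and topotecan.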

[5] = qHTS assay to identify small molecule inhibitors of chordoma cells - UCH-2 (AID 1259356); further: series mostly up to about 46 µM; on the % scale 0 is the no-effect control and ±100 the full control effect

NS(=O)(=O)c1cc(-c2nn[nH]n2)c(NCc2cccs2)cc1Cl
inactive: max response [1] 54.3% | outcome [2] | outcome [3] | outcome [4] | outcome [5]

CC1CCc2cc(F)cc3c(=O)c(C(=O)O)cn1c23 (stereo not given)
inactive: max response [1] -10.9% | outcome [2] | outcome [3] | outcome [4] | outcome [5]

O=C(O)CCCc1ccccc1
inactive: max response [1] 13.9% | outcome [2] | outcome [3] | outcome [4] | outcome [5]

Cn1c([N+](=O)[O-])cnc1COC(N)=O
inactive: max response [1] 1.6% | outcome [2] | outcome [3] | outcome [4] | outcome [5]

NC(=O)NS(=O)(=O)c1ccc(N)cc1
inactive: max response [1] 3.95% | outcome [2] | outcome [3] | outcome [4] | outcome [5]

Cc1c(NC(C)C)c(=O)n(-c2ccccc2)n1C
inactive: max response [1] -2.3% | outcome [2] | outcome [3] | outcome [4] | outcome [5]

CCOC(=O)OC(C)OC(=O)[C@@H]1N2C(=O)[C@@H](NC(=O)[C@H](N)c3ccccc3)[C@H]2SC1(C)C (stereo not given in full)
inactive: max response [1] 15.8% | outcome [2] | outcome [3] | outcome [4] | outcome [5]

CC[C@]12CCCN3CCc4c(n(c5ccccc45)[C@@](O)(C(=O)OC)C1)[C@@H]32
inactive: max response [1] 13.2% | outcome [2] | outcome [3] | outcome [4] | outcome [5]

O[C@@H]1CO[C@H]2[C@@H]1OC[C@@H]2O
inactive: max response [1] -6.28% | outcome [2] | outcome [3] | outcome [4] | outcome [5]

Cc1ccc(S(=O)(=O)NC(=O)NC2CCCCC2)cc1
inactive: max response [1] 0.0407% | outcome [2] | outcome [3] | outcome [4] | outcome [5]

Cc1cc(NC(=O)C2=C(O)c3ccccc3S(=O)(=O)N2C)no1
inactive: max response [1] -9.54% | outcome [2] | outcome [3] | outcome [4] | outcome [5]

CCCCCOC(=O)Nc1nc(=O)n([C@@H]2O[C@H](C)[C@@H](O)[C@H]2O)cc1F
inactive: max response [1] 5.02% | outcome [2] | outcome [3] | outcome [4] | outcome [5]

Nc1ccc(C(=O)Oc2ccccc2)c(O)c1
inactive: max response [1] -7.01% | outcome [2] | outcome [3] | outcome [4] | outcome [5]

O=C(O)CNC(=O)c1ccccc1I
inactive: max response [1] -0.623% | outcome [2] | outcome [3] | outcome [4] | outcome [5]

CCOC(=O)[C@H](CCc1ccccc1)N[C@@H](C)C(=O)N1CCC[C@H]1C(=O)O
inactive: max response [1] -2.72% | outcome [2] | outcome [3] | outcome [4] | outcome [5]

CN1C[C@@H]2C[C@H]1CN2c1cc2c(cc1F)c(=O)c(C(=O)O)cn2C1CC1
inactive: max response [1] 2.79% | outcome [2] | outcome [3] | outcome [4] | outcome [5]

C/C=C/C(=O)N(CC)c1ccccc1C
inactive: max response [1] 21.1% | outcome [2] | outcome [3] | outcome [4] | outcome [5]

Cc1ncc(CO)c(CN)c1O
inactive: max response [1] 6.59% | outcome [2] | outcome [3] | outcome [4] | outcome [5]

CC1(C)S[C@@H]2[C@H](NC(=O)C(C(=O)O)c3ccccc3)C(=O)N2[C@H]1C(=O)O (stereo not given in full)
inactive: max response [1] -0.734% | outcome [2] | outcome [3] | outcome [4] | outcome [5]

CC(=O)OCC(=O)[C@@]1(O)CC[C@H]2[C@@H]3CCC4=CC(=O)C=C[C@]4(C)[C@@]3(F)[C@@H](O)C[C@@]21C
inactive: max response [1] 18.9% | outcome [2] | outcome [3] | outcome [4] | outcome [5]

CCCCCC(C)N (stereo not given)
inactive: max response [1] 7.89% | outcome [2] | outcome [3] | outcome [4] | outcome [5]

Cc1ccsc1C(=CCCN1CCC[C@@H](C(=O)O)C1)c1sccc1C
inactive: max response [1] -0.959% | outcome [2] | outcome [3] | outcome [4] | outcome [5]

CCc1cccc(CC)c1NC(=O)CN(CC(=O)O)CC(=O)O
inactive: max response [1] 12.1% | outcome [2] | outcome [3] | outcome [4] | outcome [5]

COc1cc(O)cc(O)c1
inactive: max response [1] -9.75% | outcome [2] | outcome [3] | outcome [4] | outcome [5]

CCOC(=O)[C@H](CCc1ccccc1)N[C@@H](C)C(=O)N1Cc2cc(OC)c(OC)cc2C[C@H]1C(=O)O
inactive: max response [1] 0.618% | outcome [2] | outcome [3] | outcome [4] | outcome [5]

CCCCC1(COC(=O)CCC(=O)O)C(=O)N(c2ccccc2)N(c2ccccc2)C1=O
inactive: max response [1] 1.1% | outcome [2] | outcome [3] | outcome [4] | outcome [5]

NC(=O)c1ccc([N+](=O)[O-])cc1Cl
inactive: max response [1] -9.98% | outcome [2] | outcome [3] | outcome [4] | outcome [5]

CCC(C)(CN(C)C)OC(=O)c1ccccc1 (stereo not given)
inactive: max response [1] -2.53% | outcome [2] | outcome [3] | outcome [4] | outcome [5]

CCOc1ccc(C(=O)OCCN(CC)CC)cc1
inactive: max response [1] 4.91% | outcome [2] | outcome [3] | outcome [4] | outcome [5]

O=C(O)Cc1ccc(CCNS(=O)(=O)c2ccc(Cl)cc2)cc1
inactive: max response [1] 23.5% | outcome [2] | outcome [3] | outcome [4] | outcome [5]

O=c1[nH]c(=O)n([C@H]2C[C@H](O)[C@@H](CO)O2)cc1I
inactive: max response [1] 3.28% | outcome [2] | outcome [3] | outcome [4] | outcome [5]

C[N+](C)(C)CC(O)CC(=O)[O-] (stereo not given)
inactive: max response [1] -7.85% | outcome [2] | outcome [3] | outcome [4] | outcome [5]

CCN[C@H]1CN(CCCOC)S(=O)(=O)c2sc(S(N)(=O)=O)cc21
inactive: max response [1] 21.3% | outcome [2] | outcome [3] | outcome [4] | outcome [5]

CC(=O)Oc1cccc(O)c1
inactive: max response [1] 2.07% | outcome [2] | outcome [3] | outcome [4] | outcome [5]

Cc1cc(C)c(NC(=O)CN(CC(=O)O)CC(=O)O)c(C)c1Br
inactive: max response [1] 9.03% | outcome [2] | outcome [3] | outcome [4] | outcome [5]

NS(=O)(=O)c1cc(C2(O)NC(=O)c3ccccc32)ccc1Cl (stereo not given)
inactive: max response [1] 0.268% | outcome [2] | outcome [3] | outcome [4] | outcome [5]

CN1CCCN=C1COC(=O)C(O)(c1ccccc1)C1CCCCC1 (stereo not given)
inactive: max response [1] -2.61% | outcome [2] | outcome [3] | outcome [4] | outcome [5]

Cc1[nH]c(C)c(Cl)c(=O)c1Cl
inactive: max response [1] -2.25% | outcome [2] | outcome [3] | outcome [4] | outcome [5]

O=C(Cn1ccnc1[N+](=O)[O-])NCc1ccccc1
inactive: max response [1] -2.89% | outcome [2] | outcome [3] | outcome [4] | outcome [5]

O=C(/C=C/c1ccccc1)OCc1ccccc1
inactive: max response [1] 18.6% | outcome [2] | outcome [3] | outcome [4] | outcome [5]

NS(=O)(=O)c1ccc(C(=O)O)cc1
inactive: max response [1] 4.63% | outcome [2] | outcome [3] | outcome [4] | outcome [5]

CC(N)CCCC(C)(C)O (stereo not given)
inactive: max response [1] -9.78% | outcome [2] | outcome [3] | outcome [4] | outcome [5]

NC(=O)NC1NC(=O)NC1=O (stereo not given)
inactive: max response [1] -4.09% | outcome [2] | outcome [3] | outcome [4] | outcome [5]

CC(=O)N(CC(O)CN(C(C)=O)c1c(I)c(C(=O)NCC(O)CO)c(I)c(C(=O)NCC(O)CO)c1I)c1c(I)c(C(=O)NCC(O)CO)c(I)c(C(=O)NCC(O)CO)c1I (stereo not given)
inactive: max response [1] -5.28% | outcome [2] | outcome [3] | outcome [4] | outcome [5]

Nc1ncnc(Nc2ccccc2)n1
inactive: max response [1] -1.5% | outcome [2] | outcome [3] | outcome [4] | outcome [5]

CN1CC(=O)NC1=N
inactive: max response [1] -8.6% | outcome [2] | outcome [3] | outcome [4] | outcome [5]

C/C=C1\[C@H]2C=C(C)C[C@]1(N)c1ccc(=O)[nH]c1C2
inactive: max response [1] 2.62% | outcome [2] | outcome [3] | outcome [4] | outcome [5]

CC[C@H](C)[C@H](N)C(=O)O
inactive: max response [1] -11.6% | outcome [2] | outcome [3] | outcome [4] | outcome [5]

CCCCCCCC(=O)OCC(O)CO (stereo not given)
inactive: max response [1] 0.163% | outcome [2] | outcome [3] | outcome [4] | outcome [5]

NNc1nnc(NN)c2ccccc12
inactive: max response [1] 5.69% | outcome [2] | outcome [3] | outcome [4] | outcome [5]

C[C@@H](N)C(=O)O
inactive: max response [1] -2.49% | outcome [2] | outcome [3] | outcome [4] | outcome [5]

CC(C)(C)NCC(O)COc1cccc2c1CCC(=O)N2 (stereo not given)
inactive: max response [1] 15.2% | outcome [2] | outcome [3] | outcome [4] | outcome [5]

NC(=O)N[C@@H](CCC(=O)O)C(=O)O
inactive: max response [1] -4.71% | outcome [2] | outcome [3] | outcome [4] | outcome [5]

COc1ccccc1Oc1c(NS(=O)(=O)c2ccc(C(C)(C)C)cc2)nc(-c2ncccn2)nc1OCCO
inactive: max response [1] -3.79% | outcome [2] | outcome [3] | outcome [4] | outcome [5]

COC(=O)c1ccccc1C(=O)c1ccc(OCCN2CCCCC2)cc1
inactive: max response [1] -9.15% | outcome [2] | outcome [3] | outcome [4] | outcome [5]

CN[C@@H]1[C@H](O)[C@H](NC)[C@H]2O[C@@]3(O)C(=O)C[C@@H](C)O[C@H]3O[C@@H]2[C@H]1O
inactive: max response [1] 2.93% | outcome [2] | outcome [3] | outcome [4] | outcome [5]

CC(C)C[C@@H](N)C(=O)O
inactive: max response [1] -9.37% | outcome [2] | outcome [3] | outcome [4] | outcome [5]

O=C(Cn1ccnc1[N+](=O)[O-])NCCO
inactive: max response [1] 11.8% | outcome [2] | outcome [3] | outcome [4] | outcome [5]

CC(=O)Oc1cccc(C)c1
inactive: max response [1] 19.2% | outcome [2] | outcome [3] | outcome [4] | outcome [5]

O=C(O)c1ccc(OCCCOc2ccc(C(=O)O)cc2)cc1
inactive: max response [1] 1.74% | outcome [2] | outcome [3] | outcome [4] | outcome [5]

N[C@@H](Cc1ccc(O)cc1)C(=O)O
inactive: max response [1] 0.124% | activity change, negative = inhibition [2] 4.45% [at 9.06 µM] | activity change, negative = inhibition [3] -11% [at 9.06 µM] | outcome [4] | outcome [5]

NC(N)=NCCN1CCCCCCC1
inactive: max response [1] 21% | activity change, negative = inhibition [2] 6.93% [at 0.568 µM] | activity change, negative = inhibition [3] -3.82% [at 0.568 µM] | outcome [4] | outcome [5]

CCS(=O)(=O)CCn1c([N+](=O)[O-])cnc1C
inactive: max response [1] 9.95% | outcome [2] | outcome [3] | outcome [4] | outcome [5]

CC(C)=CCC[C@@](C)(O)[C@H]1CC=C(C)CC1
inactive: max response [1] 10.2% | outcome [2] | outcome [3] | outcome [4] | outcome [5]

CCCCCCCCCCCCCCCCC(C(=O)O)C(O)(CC(=O)O)C(=O)O (stereo not given)
inactive: max response [1] 6.09% | outcome [2] | outcome [3] | outcome [4] | outcome [5]

C[C@H]1COc2c(C3(N)CC3)c(F)cc3c(=O)c(C(=O)O)cn1c23
inactive: max response [1] -1.28% | outcome [2] | outcome [3] | outcome [4] | outcome [5]

Cc1c(I)c(=O)n(-c2ccccc2)n1C
inactive: max response [1] 4.77% | outcome [2] | outcome [3] | outcome [4] | outcome [5]
